PubChem BioAssay (Tox21)
Several values for one entry are separate records, joined by “and”; a condition that tells them apart may be missing. Equal values may be shown once. Results filed as inconclusive are left out. A structure can be active in one record and inactive in another. Activity calls are given as the source filed them. Unless noted, calls come from the whole dose curve.

tested on: not listed separately; assay: qHTS assay to identify small molecule agonists of the estrogen related receptor signaling pathway with the pleiotropic PPARgamma coactivator (PGC) from Tox21 10K library (AID 1224842; active = well fitted activation curve with a large enough effect in the repeat runs; note: nearly all actives have a fitted effect of over 15% in size); conditions: PGC/ERR reporter cell line, luciferase ONE-Glo, 18 h; series mostly up to 92.4 µM; activation: at the top concentration
In short: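 Luminescence from One-Glo (30 min, room temperature) measured after PGC/ERR cells had 18 h at 37 C with pinned compound (23 nL in DMSO). Cells had been seeded at 2,000 per well and pre-incubated 6 h.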
% is set by controls: 0 for no effect and ±100 for the full control effect; potency is the fitted concentration of half-maximal effect.

SMILES	activation	Potency
Nc1ccc(Cc2ccc(N)c(Cl)c2)cc1Cl	0.273% (inactive)	–
CC1(c2ccc(Oc3ccccc3)cc2)OC(=O)N(Nc2ccccc2)C1=O (stereo not given)	-24.7% (inactive)	–
Oc1ccc(C2(c3ccc(O)cc3)c3ccccc3-c3ccccc32)cc1	-35% (inactive)	–
CC(C)(C)C(O)/C(=C\c1ccc(Cl)cc1Cl)n1cncn1 (stereo not given)	-26.2% (inactive)	–
CCc1nn(C)c(C(=O)NCc2ccc(C(C)(C)C)cc2)c1Cl	-21.9% (inactive)	–
O=C(CCCN1CCC2(CC1)C(=O)NCN2c1ccccc1)c1ccc(F)cc1	-7.37% [at 42.5 µM] (inactive)	–
Cc1cc(SCc2sc(-c3ccc(C(F)(F)F)c(F)c3)nc2C)ccc1OCC(=O)O	5.74% (inactive)	–
CC1CCC(C(C)C)C(OC(=O)c2ccccc2N)C1 (stereo not given)	-11.7% (inactive)	–
N#Cc1c(-c2ccc(Cl)cc2)[nH]c(C(F)(F)F)c1Br	-18.3% (inactive)	–
CC[C@H](C)[C@H]1O[C@]2(C=C[C@@H]1C)C[C@@H]1C[C@@H](C/C=C(\C)[C@@H](O[C@H]3C[C@H](OC)[C@@H](O[C@H]4C[C@H](OC)[C@@H](O)[C@H](C)O4)[C@H](C)O3)[C@@H](C)/C=C/C=C3\CO[C@@H]4[C@H](O)C(C)=C[C@@H](C(=O)O1)[C@]34O)O2	-23.3% [at 42.5 µM] (inactive)	–
c1ccc(Nc2ccc3ccccc3c2)cc1	–	27.1 µM (active) and 30.6 µM (active)
COc1cccc(C(=O)CCN[C@@H](C)[C@H](O)c2ccccc2)c1	-0.573% [at 42.5 µM] (inactive)	–
C=CC(=O)OCCCCOC(=O)C=C	–	21.7 µM (active)
O=C(CCl)Nc1ccccc1	-36.7% (inactive)	–

target: Thyrotropin receptor (Homo sapiens) (UniProt P16473); assay: qHTS assay to identify small molecule agonists of the thyroid stimulating hormone receptor (TSHR) signaling pathway (AID 1224843); conditions: TSHR-HEK293 cells, cAMP HTRF, agonist mode, 30 min; series mostly up to 92.4 µM; activation: at the top concentration; note: nearly all actives have a fitted effect of over 45% in size
In short: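 Screening of the Tox21 10K collection used HEK293 cells engineered with TSHR at 800 cells per well. After a 30-min room-temperature compound exposure, HTRF cAMP reagents were added and fluorescence recorded 1 h later.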

Sequence of Thyrotropin receptor (Homo sapiens) (P16473 whole entry, looked up): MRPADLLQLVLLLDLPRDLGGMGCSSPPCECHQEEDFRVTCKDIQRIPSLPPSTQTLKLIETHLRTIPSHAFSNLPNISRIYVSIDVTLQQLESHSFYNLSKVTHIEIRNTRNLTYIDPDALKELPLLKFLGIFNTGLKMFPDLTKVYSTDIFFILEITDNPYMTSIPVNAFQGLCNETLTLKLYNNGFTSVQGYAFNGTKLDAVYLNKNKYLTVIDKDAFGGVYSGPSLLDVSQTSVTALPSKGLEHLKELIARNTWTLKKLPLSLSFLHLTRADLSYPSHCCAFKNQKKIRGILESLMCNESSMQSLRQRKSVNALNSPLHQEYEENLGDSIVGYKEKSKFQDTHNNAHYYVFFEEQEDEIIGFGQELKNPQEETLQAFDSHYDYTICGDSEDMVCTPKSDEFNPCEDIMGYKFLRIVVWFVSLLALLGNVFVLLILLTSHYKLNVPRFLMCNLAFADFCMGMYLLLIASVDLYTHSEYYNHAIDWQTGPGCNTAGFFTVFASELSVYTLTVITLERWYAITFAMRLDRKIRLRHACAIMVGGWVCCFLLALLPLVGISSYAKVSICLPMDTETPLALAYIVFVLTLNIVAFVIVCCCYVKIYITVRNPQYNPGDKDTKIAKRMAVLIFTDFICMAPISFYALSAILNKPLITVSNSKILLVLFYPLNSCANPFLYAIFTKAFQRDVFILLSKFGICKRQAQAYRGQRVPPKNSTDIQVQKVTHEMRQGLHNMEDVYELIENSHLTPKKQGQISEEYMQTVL

SMILES	activation	Potency
Nc1ccc(Cc2ccc(N)c(Cl)c2)cc1Cl	-20.6% (inactive)	–
CC(C)OC(=O)C(O)(c1ccc(Cl)cc1)c1ccc(Cl)cc1	–	48.6 µM (active)
CC(=O)O[C@H]1CC[C@@]2(C)C(=CC[C@@H]3[C@@H]2CC[C@]2(C)C(=O)CC[C@@H]32)C1	-20.3% (inactive)	–
c1ccc2c(c1)OCC(C1=NCCN1)O2 (stereo not given)	–	15 µM (active)
CCCOCC(=Nc1ccc(Cl)cc1C(F)(F)F)n1ccnc1	–	54.4 µM (active)
Cc1cc(C(C)(C)c2cc(C)c(O)c(C)c2)cc(C)c1O	–	33.2 µM (active)
Oc1ccc(C2(c3ccc(O)cc3)c3ccccc3-c3ccccc32)cc1	–	54.5 µM (active)
CCCCCCCCc1ccc(O)cc1	7.37% (inactive)	–
O=C(CCCN1CCC2(CC1)C(=O)NCN2c1ccccc1)c1ccc(F)cc1	5.74% [at 42.5 µM] (inactive)	–
CC1CCC(C(C)C)C(OC(=O)c2ccccc2N)C1 (stereo not given)	16.2% (inactive)	–
Clc1ccc(COC(Cn2ccnc2)c2ccc(Cl)cc2Cl)cc1 (stereo not given)	–	inactive
N#Cc1c(-c2ccc(Cl)cc2)[nH]c(C(F)(F)F)c1Br	4.39% (inactive)	–
O=C(O)c1cc[c]([Hg][Cl])cc1	–	15.4 µM (active)
c1ccc(Nc2ccc3ccccc3c2)cc1	–	48.3 µM (active)
COc1cccc(C(=O)CCN[C@@H](C)[C@H](O)c2ccccc2)c1	21% [at 42.5 µM] (inactive)	–
C[CH2][Hg][N]1C(=O)C2C(C1=O)C1(Cl)C(Cl)=C(Cl)C2(Cl)C1(Cl)Cl (stereo not given)	-16.4% [at 19 µM] (inactive)	–
[CH3][Hg][Cl]	-20.5% (inactive)	–
Nc1ccc(Cl)cc1C(=O)c1ccccc1	-22.3% (inactive)	–
COc1cccc2c1C(=O)c1c(O)c3c(c(O)c1C2=O)C[C@@](O)(C(=O)CO)CC3OC1CC(N2CCOC(OC)C2)C(O)C(C)O1 (stereo not given in full)	0.44% [at 42.5 µM] (inactive)	–
O=C(CCl)Nc1ccccc1	-12% (inactive)	–
O=CC(Br)(Br)Br	–	30.5 µM (active)

tested on: not listed separately; assay: qHTS assay to identify small molecule agonists of the hypoxia (HIF-1) signaling pathway - cell viability counter screen (AID 1224844); conditions: HRE-bla ME-180 viability, CellTiter-Glo luminescence, 17 h; series mostly up to 76.8 µM; activity change, negative = cytotoxicity: at the top concentration; note: nearly all actives have a fitted effect of over 50% in size
In short: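 Tox21 10K compounds were added to HRE-bla ME-180 cells (0.5% dialyzed FBS) and incubated 17 hrs at 37C; ATP-based CellTiter-Glo luminescence then reported cell viability in the same wells.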

SMILES	Potency	activity change, negative = cytotoxicity
CC1(c2ccc(Oc3ccccc3)cc2)OC(=O)N(Nc2ccccc2)C1=O (stereo not given)	22 µM (active)	–
CCCCCCCCCCCCCCCC[N+](C)(C)C	–	6.98% [at 35.3 µM] (inactive)
O=C(CBr)c1ccc(O)cc1	–	0.321% (inactive)
CCCOCC(=Nc1ccc(Cl)cc1C(F)(F)F)n1ccnc1	–	-8.23% (inactive)
Cc1cc(C(C)(C)c2cc(C)c(O)c(C)c2)cc(C)c1O	–	-23.1% (inactive)
CN(C)C(=S)S	1.41 µM (active) and 4.86 µM (active) and 4.36 µM (active)	–
CC(C)(C)C(O)/C(=C\c1ccc(Cl)cc1Cl)n1cncn1 (stereo not given)	–	-10.3% (inactive)
CCCCCCCCc1ccc(O)cc1	39.1 µM (active)	–
Cc1cc(SCc2sc(-c3ccc(C(F)(F)F)c(F)c3)nc2C)ccc1OCC(=O)O	12.3 µM (active)	–
CC1CCC(C(C)C)C(OC(=O)c2ccccc2N)C1 (stereo not given)	38.4 µM (active)	–
Clc1ccc(COC(Cn2ccnc2)c2ccc(Cl)cc2Cl)cc1 (stereo not given)	32.3 µM (active) and 34.5 µM (active) and inactive	–
CC(C)(C)C(O)C(Oc1ccc(-c2ccccc2)cc1)n1cncn1 (stereo not given)	54.9 µM (active)	–
N#Cc1c(-c2ccc(Cl)cc2)[nH]c(C(F)(F)F)c1Br	–	-1.12% (inactive)
CC[C@H](C)[C@H]1O[C@]2(C=C[C@@H]1C)C[C@@H]1C[C@@H](C/C=C(\C)[C@@H](O[C@H]3C[C@H](OC)[C@@H](O[C@H]4C[C@H](OC)[C@@H](O)[C@H](C)O4)[C@H](C)O3)[C@@H](C)/C=C/C=C3\CO[C@@H]4[C@H](O)C(C)=C[C@@H](C(=O)O1)[C@]34O)O2	28.9 µM (active)	–
O=C(O)c1cc[c]([Hg][Cl])cc1	54.9 µM (active)	–
CCC(C)c1cc([N+](=O)[O-])cc([N+](=O)[O-])c1OC(=O)C=C(C)C (stereo not given)	–	-7.5% (inactive)
C[CH2][Hg][N]1C(=O)C2C(C1=O)C1(Cl)C(Cl)=C(Cl)C2(Cl)C1(Cl)Cl (stereo not given)	2.33 µM (active)	–
NC(=O)c1ccc(N)nc1	15.5 µM (active)	–
[CH3][Hg][Cl]	10.9 µM (active)	–
Nc1ccc(Cl)cc1C(=O)c1ccccc1	–	8.14% (inactive)
